Data from PubChem BioAssay AID1727 (National Center for Advancing Translational Sciences (NCATS), 2009).
Calls of active or inactive are those of the source. Entries that show only a call come without a potency. Calls follow the shape of the dose curve; as a rule, active = well fitted curve in the direction sought with a large enough effect; inactive = no such curve, though single readings can be large or run the other way.

What follows are compounds tested against Epidermal growth factor receptor (Homo sapiens) (UniProt P00533) (assay: Assay for Inhibitors of the ERK Signaling Pathway using a Homogeneous Screening Assay: EGFR L858R Kinase Inhibition). Conditions: EGFR L858R kinase biochemical inhibition assay; series mostly up to 21.9 µM.
Epidermal growth factor receptor (Homo sapiens), sequence (P00533 whole entry L858R, looked up): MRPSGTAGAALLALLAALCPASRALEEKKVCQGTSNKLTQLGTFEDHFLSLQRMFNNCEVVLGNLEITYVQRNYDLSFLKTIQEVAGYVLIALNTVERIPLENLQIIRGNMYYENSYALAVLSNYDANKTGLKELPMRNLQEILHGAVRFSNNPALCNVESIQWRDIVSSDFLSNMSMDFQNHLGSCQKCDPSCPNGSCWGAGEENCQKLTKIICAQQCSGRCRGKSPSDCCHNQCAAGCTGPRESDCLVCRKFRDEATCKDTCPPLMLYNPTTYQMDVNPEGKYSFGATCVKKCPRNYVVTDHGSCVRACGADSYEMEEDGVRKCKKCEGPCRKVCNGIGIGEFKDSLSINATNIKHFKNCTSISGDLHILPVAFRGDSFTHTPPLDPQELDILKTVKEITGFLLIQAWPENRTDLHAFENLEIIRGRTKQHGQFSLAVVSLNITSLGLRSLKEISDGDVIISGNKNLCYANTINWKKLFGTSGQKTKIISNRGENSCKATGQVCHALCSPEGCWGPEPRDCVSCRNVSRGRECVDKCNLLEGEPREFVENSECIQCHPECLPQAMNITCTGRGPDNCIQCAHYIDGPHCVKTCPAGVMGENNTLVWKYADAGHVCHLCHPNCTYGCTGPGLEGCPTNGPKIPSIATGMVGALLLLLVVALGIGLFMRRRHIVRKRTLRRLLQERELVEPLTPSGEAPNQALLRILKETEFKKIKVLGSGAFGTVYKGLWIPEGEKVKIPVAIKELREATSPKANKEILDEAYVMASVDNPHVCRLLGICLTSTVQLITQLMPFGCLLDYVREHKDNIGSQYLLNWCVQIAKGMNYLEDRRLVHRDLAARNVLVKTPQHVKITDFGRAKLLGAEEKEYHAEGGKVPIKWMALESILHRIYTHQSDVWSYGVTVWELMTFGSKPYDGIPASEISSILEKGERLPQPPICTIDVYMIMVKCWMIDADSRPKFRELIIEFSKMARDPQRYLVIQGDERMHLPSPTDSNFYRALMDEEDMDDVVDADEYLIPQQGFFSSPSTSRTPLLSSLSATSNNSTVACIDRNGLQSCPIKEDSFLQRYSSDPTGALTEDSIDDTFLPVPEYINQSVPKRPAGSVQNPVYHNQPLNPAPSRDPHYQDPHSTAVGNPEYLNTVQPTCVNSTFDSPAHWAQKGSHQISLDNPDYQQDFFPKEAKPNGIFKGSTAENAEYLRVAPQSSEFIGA
Text: qHTS Assay for Inhibitors of the ERK Signaling Pathway using a Homogeneous Screening Assay
NIH Chemical Genomics Center [NCGC]
NIH Molecular Libraries Screening Centers Network [MLSCN]
Assay Submitter (PI): Dr. Wei Zheng, NCGC/NIH
The Ras/extracellular-signal-regulated kinase (ERK) mitogen activated protein (MAP) kinase signaling pathway (ERK1/2 cascade) plays is a key role in transmitting signals from the cell surface to the nucleus (Nishida and Gotoh 1993; Chang and Karin, 2001). The cascade is initiated by the small G-protein Ras, which recruits Raf […], where activation occurs. Alternatively, this pathway can be activated by elevating intracellular cAMP.
Activation of the ERK pathway is essential in increased cell division and cell survival. Sustained and constitutive activation of the ERK pathway, however, has been linked to uncontrolled cell proliferation, increased cell survival, and tumor progression. Thus, the ERK has been as an attractive target for cancer chemotherapy in the past few years (Sebolt-Leopold and Herrera, 2004). Given its physiological and pathological importance, assessment of ERK phosphorylation has been broadly performed in both basic research and drug discovery. Most assays for the measurement of ERK phosphorylation use the antibody-based detection methods, such as western blot and ELISA. These assays require multiple reagent additions with cell wash steps and are not suitable for high-throughput screening.
The current cell-based ERK phosphorylation assay was performed using AlphaScreen platform. AlphaScreen is a two bead-based proximity-dependent chemical energy transfer luminescent assay platform. The assay reagents (ERK SureFire(TM) kit) were supplied from TGR BioSciences (Australia). In the presence of specific antibodies, phosphorylated ERK will bring "donor" and "acceptor" beads to a proximity range (<200 nm), and subsequently lead a chemical luminescent reaction upon exciting donor beads with 680 nm laser. To validate pathway hits from the cell-based assay, enzyme assays consisting of EGFR tyrosine kinase, Raf and MEK were used as a means of deciphering the enzymes of target for the prioritized group of compounds derived from the HEK-293 cell based assay. The compounds were tested against significant members of the ERK signaling pathway EGFR and EGFR mutants (EGFR L858R, EGFR T790M, and EGFR L858R T790M). In order to establish the specificity of the prioritized compounds for EGFR and EGFR mutants, the compounds were also assayed against other important ERK signaling pathway enzymes, c-RAF and MEK-1.
NCGC Assay Protocol Summary:
The HTRF kinase assay (components supplied as kit by Cisbio) was chosen for the EGFR and EGFR mutant enzyme assays that applied the time resolved fluorescence resonance energy transfer (TR-FRET) principle. A peptide substrate is labeled with a biotin that can bind to XL665 labeled streptavidin and the anti-phosphoresidue antibody is labeled with Eu+. Upon phosphorylation of the substrate, the antibody binds to phosphorylated substrate that enables TR-FRET detection in homogenous assay format.
An HTRF Kinease TK assay kit (Cisbio, Bedford, MA) was used to develop the EGFR and EGFR mutant assays (Harbert et al., 2008. Harbert C, Marshall J, Soh S, Steger K. Development of a HTRF Kinase Assay for Determination of Syk Activity. Current Chemical Genomics. 1: 20-26. 2008). EGFR and EGFR mutants were obtained from Invitrogen. The assay buffer was composed of 50 mM HEPES (pH 7.0), 5 mM MgCl2, 5mM DTT, 0.1 % NaN3, 0.1 % BSA and 0.1 mM orthovanadate.
The HTRF assays were preformed according to the HTRF Kinease TK kit. Optimization for each enzyme was preformed in 384 well format (data not included). All reagents were dispensed into 1536 well plates.
(1) Enzyme, […] EGFR at 3 nM final
(2) Compound, 22 nl, Library Compounds in 0.128 to 10 mM titration series or control
(3) Reagent, 1.5 ul 10 uM ATP and 0.25 uM substrate final
(4) Incubation for 30 min, Ambient conditions
[…]
`N#C/C(=C(/N)Sc1ccc(N)cc1)c1ccccc1C(F)(F)F` was tested, and the Potency was “inactive”.
`Cn1nc(-c2ccccn2)nc2c(=O)n(C)c(=O)nc1-2` was tested, and the Potency was “inactive”.
For `Fc1ccc(Nc2ncnc3sc4c(c23)CCC4)cc1F`, the Potency was 44.7 nM (active).
For `CN(C)c1cccc2c1C(=O)c1ccccc1C2=O`, the Potency was “inactive”.
In the case of `Cc1ccc2nc(=O)c(NNc3ccccc3)cnc2c1`, the Potency is reported as 631 nM (active).
With `Cc1nc2ccccc2nc(=O)c1NNc1ccccc1` the Potency was 631 nM (active).
`O=C1c2ccccc2C(=O)c2c(NCCCN(CCO)CCO)cccc21` was tested, and the Potency was “inactive”.
`Cc1ccc(NNc2c(C)nc3ccccc3nc2=O)cc1` was tested, and the Potency was 3160 nM (active).
`COc1ccc(C(=O)c2ccc(Cl)c([N+](=O)[O-])c2)cc1` was tested, and the Potency was “inactive”.
`CCn1c(=O)c2[nH]c(-c3ccccc3)nc2n(CC)c1=O` was tested, and the Potency was “inactive”.
For `CS(=O)(=O)CCNCc1nc(-c2ccc3ncnc(Nc4ccc(OCc5cccc(F)c5)c(Cl)c4)c3c2)cs1`, the Potency was 50.1 nM (active).
With `Cn1c(=O)[nH]c2nnc(-c3ccc(Cl)c(Cl)c3)nc2c1=O` the Potency was “inactive”.
For `O=C(Nc1nc(-c2ccccc2)cs1)c1ccc(N2CCOCC2)c([N+](=O)[O-])c1`, the Potency was “inactive”.
For `CNc1cccc2c1C(=O)c1ccccc1C2=O`, the Potency was “inactive”.
`O=C1c2ccccc2C(=O)c2c1cccc2N1CCCC1` was tested, and the Potency was “inactive”.
For `Cn1nc(-c2ccc(Cl)cc2)nc2c(=O)n(C)c(=O)nc1-2`, the Potency was “inactive”.
In the case of `CCN(CC)CCC(=O)Nc1cccc2c1C(=O)c1ccccc1C2=O`, the Potency is reported as “inactive”.
